Experimental data reported in PubChem BioAssay (NCI).
About 79,000 compounds went through this panel and 15% of them were active in at least one assay; those are over-represented in the sample as a whole. Rule as the data show it: active = growth inhibition above about 70%; inactive = the rest.

Legend:
[1] = NCI Yeast Anticancer Drug Screen. Data for the rad50 strain (AID 155);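 also: 0% = growth of vehicle-only cultures of the same strain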; details: S. cerevisiae rad50 strain growth inhibition; at 50.0 µM; stronger effect = higher value
Method in brief: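 Compounds were tested on a yeast strain with an engineered DNA damage repair alteration; the reported value is growth inhibition normalised to vehicle treatment.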

[2] = NCI Yeast Anticancer Drug Screen. Data for the mec2-1 strain (AID 157); details: S. cerevisiae mec2-1 strain, at 50.0 µM, stronger effect = higher value
Method in brief: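 Vehicle-treated cultures served as reference for growth inhibition of compound-exposed mec2-1 yeast.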

[3] = NCI Yeast Anticancer Drug Screen. Data for the sgs1 mgt1 strain (AID 161);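 also: 0% = growth of cultures given vehicle only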; details: S. cerevisiae sgs1 mgt1 strain, at 50.0 µM, stronger effect = higher value
Method in brief: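 Mutant yeast exposed to compound; growth scored against vehicle-only wells.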

[4] = NCI Yeast Anticancer Drug Screen. Data for the cln2 rad14 strain (AID 165);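 also: 0% = growth equal to vehicle treated cultures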; details: S. cerevisiae cln2 rad14 strain, at 50.0 µM, stronger effect = higher value
Method in brief: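 Each compound was tested on cln2 rad14 yeast. Inhibition of growth was calculated against vehicle-exposed controls.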

[5] = NCI Yeast Anticancer Drug Screen. Data for the bub3 strain (AID 167); details: S. cerevisiae bub3 mutant strain, at 50.0 µM, stronger effect = higher value
Method in brief: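 Growth of a checkpoint-deficient yeast mutant is measured after compound exposure. Values represent inhibition relative to vehicle.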

[6] = NCI Yeast Anticancer Drug Screen. Data for the mlh1 rad18 strain (AID 175); details: S. cerevisiae mlh1 rad18 strain growth inhibition; at 50.0 µM; stronger effect = higher value
Method in brief: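 Vehicle-treated cultures served as the reference for growth inhibition in a yeast strain carrying DNA damage repair alterations exposed to each compound.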

Measured: growth inhibition

CCCCC1SC2=NCCN2C1(O)c1ccc(Cl)cc1 (stereo unspecified)
inactive: [1] 14.6% | [2] 3.55% | [3] 28.9% | [4] 18% | [5] 31.3% | [6] 26.5%

O=C(O)C1=C(C(=O)O)C2CCC1C2
inactive: [1] -25.1% | [2] -33.5% | [3] -23.2% | [4] 2.65% | [5] -11.8% | [6] -14.4%

O=C(O)CCC(=O)CCC(=O)c1ccc(O)c2ncccc12
inactive: [1] -6.55% | [2] 6.2% | [3] 16.8% | [4] 26.5% | [5] 16.2% | [6] 21.5%

CC(=O)Nc1cccc(S(=O)(=O)c2cccc(NC(C)=O)c2)c1
inactive: [1] -9.8% | [2] -10.1% | [3] -7.55% | [4] -66.5% | [5] 8.1% | [6] -10.3%

COc1cc(OC)c(NC2=CC(c3ccc(Cl)cc3)OC2=O)cc1Cl (stereo unspecified)
inactive: [1] 27.3% | [2] 1.85% | [3] 12.8% | [4] -3.6% | [5] 1.4% | [6] 17.8%

CO[Si](C)(C)OC
inactive: [1] -6.65% | [2] -32% | [3] -7.15% | [4] 0.3% | [5] -6.15% | [6] -13.9%

Clc1cc(Cc2cc(Cl)c(Cl)c3c2OCOC3)c2c(c1Cl)COCO2
inactive: [1] -47.6% | [2] -24.9% | [3] -5% | [4] -22.4% | [5] -10.6% | [6] -18.3%

CC(C)NC1(N(C)C)N=C(N(C)C)N=C(N(C)C)O1 (stereo unspecified)
inactive: [1] -3.65% | [2] -2.7% | [3] 2.75% | [4] 27% | [5] 9.5% | [6] -1.25%

ClC1(Cl)CC1c1ccccc1 (stereo unspecified)
inactive: [1] 0.1% | [2] 11.9% | [3] 6.8% | [4] -9.7% | [5] 1.45% | [6] 14.7%

CC(SSc1ccc(C(C)(C)C)cc1)c1ccccc1 (stereo unspecified)
inactive: [1] 9.25% | [2] -14.2% | [3] -11.1% | [4] -35.4% | [5] 10.2% | [6] -1.4%

S=C(NNC(=S)Nc1ccccc1)Nc1ccccc1
inactive: [1] -16.9% | [2] 1.7% | [3] 6.9% | [4] -1.15% | [5] -5.4% | [6] -2.2%

Cc1cc[n+](CC(=O)CC(O)(C(F)(F)F)C(F)(F)F)cc1
inactive: [1] -9% | [2] 5.7% | [3] 15.2% | [4] -4.1% | [5] -6.95% | [6] -1.6%

COc1ccc2c(CCn3ccccc3=O)cccc2c1
inactive: [1] -13.3% | [2] -8.5% | [3] 7.55% | [4] -13.9% | [5] 44.9% | [6] -11.2%

CCCCCCCCCCCCCC(=O)OCCCC
inactive: [1] -25.6% | [2] -54.4% | [3] -59.1% | [4] -143% | [5] -52% | [6] -7.35%

COc1cccc(CN(CCc2cccc(OC)c2OC)C(=O)CN2CCOCC2)c1O
inactive: [1] -3.8% | [2] 9.35% | [3] -0.05% | [4] 8.8% | [5] 4.9% | [6] -23.1%

CC12CC(C/C1=N/O)C(C)(C)C2 (stereo unspecified)
inactive: [1] -4.3% | [2] 16.4% | [3] 1.55% | [4] 15.7% | [5] -7.65% | [6] 9.6%

Cc1ccc2nc(-c3cccc([N+](=O)[O-])c3)c(N=O)n2c1
inactive: [1] -0.7% | [2] 4.35% | [3] 1.05% | [4] -14.9% | [5] 2.1% | [6] 21.2%

NC1=CN(Cc2ccccc2)C2=N/C(=C\c3ccccc3)C(=O)N12
inactive: [1] -13.3% | [2] -5.8% | [3] 8.5% | [4] -16% | [5] 14.2% | [6] -33.7%

CCC1(C)N=C(C(N)=O)c2ncn(N=C(C)C)c2N1 (stereo unspecified)
inactive: [1] -15.8% | [2] -30.2% | [3] -24.3% | [4] 14.2% | [5] -10.5% | [6] -16.6%

O=C1C=C(c2ccccc2)C(c2ccccc2)=C1
inactive: [1] 23.6% | [2] 2.8% | [3] -5.2% | [4] 30.1% | [5] -5.6% | [6] 11.1%

C=CC1C(OC2OC(CO)C(O)C(O)C2O)OC=C(C(=O)OC)C1CC=O (stereo unspecified)
inactive: [1] 32.9% | [2] 11.9% | [3] 4.15% | [4] 13.4% | [5] 18.3% | [6] 32.7%

O=C1NC(Nc2ccccc2)=NC(C(F)(F)F)(C(F)(F)F)N1
inactive: [1] -1.5% | [2] 1.1% | [3] 36% | [4] 32.5% | [5] 39.6% | [6] -8%

CCOc1ccccc1NC(=O)Nc1cccc2ccccc12
inactive: [1] -3.5% | [2] 3.75% | [3] 3.65% | [4] -22.3% | [5] -6.8% | [6] -15.4%

COc1ccc(NC(=O)COC(=O)c2cccc3c(=O)c4ccccc4[nH]c23)cc1
inactive: [1] 43.4% | [2] 41.2% | [3] 27.4% | [4] 23.2% | [5] 21.2% | [6] 48.6%

CCOC(=O)c1cc2c(nc1C)-c1cc(Cl)ccc1OC2OCc1ccccc1 (stereo unspecified)
inactive: [1] -1.65% | [2] -3% | [3] -21.6% | [4] -3.55% | [5] -12.2% | [6] 4.3%

CC(C)(C)CC(C)(C)c1cc2c(O)c(c1)Cc1cc(C(C)(C)CC(C)(C)C)cc(c1O)Cc1cc(C(C)(C)CC(C)(C)C)cc(c1O)Cc1cc(C(C)(C)CC(C)(C)C)cc(c1O)Cc1cc(C(C)(C)CC(C)(C)C)cc(c1O)C2
inactive: [1] 20.5% | [2] 33.4% | [3] 8.75% | [4] 31.4% | [5] 6.3% | [6] 24.2%

CCOC(=O)c1ccc(CS(=O)c2ccccc2)c([N+](=O)[O-])c1 (stereo unspecified)
inactive: [1] 14.7% | [2] -4.75% | [3] 20.6% | [4] 3.55% | [5] 58.1% | [6] 18.2%

Cc1c2ccn3c(=O)c4ccccc4cc3c2c(C)c2c1[nH]c1ccccc12
inactive: [1] 56.1% | [2] 15.2% | [3] 9.45% | [4] 16.7% | [5] 21.8% | [6] 26.6%

C/C(=C\c1ccccc1)C(O)S(=O)(=O)O (stereo unspecified)
inactive: [1] 4.5% | [2] -0.35% | [3] -2.9% | [4] 11.9% | [5] -12.1% | [6] -4.55%

CCCC1OC1(CC)C(=O)OCC(CC)(COC(=O)C1(CC)OC1CCC)COC(=O)C1(CC)OC1CCC (stereo unspecified)
inactive: [1] -7.4% | [2] -19.5% | [3] 1.25% | [4] -2.05% | [5] 4.35% | [6] 4%

CCC(CC)(C[NH-])C[NH-].[Cl][Pt+2][Cl]
inactive: [1] 10% | [2] 41.7% | [3] 10% | [4] 16.2% | [5] 18.2% | [6] -7.95%

O.O.[Cu+2].[Cu+2].[NH-]CCC(=O)[N-]C(Cc1cnc[nH]1)C(=O)O.[NH-]CCC(=O)[N-]C(Cc1cnc[nH]1)C(=O)O (stereo unspecified)
inactive: [1] -26.1% | [2] 5.8% | [3] 0.95% | [4] 31.8% | [5] 6.35% | [6] 11.8%

CCn1cc(C(=O)O)c(=O)c2ccc(-c3cn[nH]c3C)nc21
inactive: [1] 44.5% | [2] 34.1% | [3] 34.6% | [4] 4.45% | [5] 12.2% | [6] 29.9%

N#Cc1ccc(-c2nc3ccc(Cl)cc3[nH]2)cc1
inactive: [1] -47.9% | [2] -31% | [3] -13.7% | [4] 6.7% | [5] -30.9% | [6] -21.9%

Cc1ccc(S(=O)(=O)N/N=C/C(C)c2cccnc2)cc1 (stereo unspecified)
inactive: [1] -9% | [2] 6.8% | [3] 4% | [4] 13.6% | [5] 5.9% | [6] 7.05%

O=C(O)COc1ccccc1OCC(=O)O
inactive: [1] 17.4% | [2] 7.3% | [3] -8.6% | [4] 0.6% | [5] -0.1% | [6] 1.2%

Cc1nc2ccccc2nc1CCC(=O)O
inactive: [1] -22.9% | [2] 4.25% | [3] -17.4% | [4] -23.6% | [5] -11.2% | [6] -6.65%

CCOC(=O)C/C(C)=N\NS(=O)(=O)c1ccc([N+](=O)[O-])cc1
inactive: [1] 3.05% | [2] -16.5% | [3] 8.85% | [4] -30.1% | [5] 8% | [6] 2.45%

CC(c1ccccc1O)C1CCCCC1N=O (stereo unspecified)
inactive: [1] -0.15% | [2] 3% | [3] 16.1% | [4] -48.5% | [5] 15.2% | [6] -4.15%

c1ccc([Si]2(c3ccccc3)[Si](c3ccccc3)(c3ccccc3)[Si](c3ccccc3)(c3ccccc3)[Si]2(c2ccccc2)c2ccccc2)cc1
inactive: [1] 6% | [2] -1.4% | [3] -35% | [4] -1.45% | [5] -0.45% | [6] 3.75%

O=C1NOCC1NCc1c(O)ccc2ccccc12 (stereo unspecified)
inactive: [1] 19.9% | [2] 13.2% | [3] 33.7% | [4] 26.6% | [5] 17.9% | [6] 23.2%
